A1 inh = inducers of caspase activity in MEF A1-2A-BIM cells, primary screen, A1 inhibitor project, cell-based, CaspaseGlo luminescence; caspase-Glo luminescence, 3 h; percent of clofoctol signal, DMSO as zero; caspase activation, % (no concentration beside the values); 21,000 compounds, 0.51% hits;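 active = most replicate scores above 10, or exactly half above 10 with mean activity above 10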;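 note: effector caspase 3 and 7 activity cleaving a DEVD luciferin substrate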
* hit, by the source's call. The full list was thinned out, with hits kept by preference.

SMILES | A1 inh
CNC[C@@H]1Oc2ccc(NC(=O)Nc3c(C)noc3C)cc2C(=O)N([C@H](C)CO)C[C@H]1C | 16*
CCOc1ccc(-c2cc(C(F)(F)F)c(C#N)c(SCC)n2)cc1 | -1
CCC(Sc1nc2cc3c(cc2c(=O)n1Cc1ccco1)OCO3)C(=O)NCc1ccc(C)cc1 (stereo not given) | 15*
O=c1c2ccccc2nc2c3ccccc3c(N3CCOCC3)nn12 | -1
CCOC(=O)/C(C#N)=C1/NC(=O)Nc2ccccc21 | -1
CC1(C)CC(C)(c2ccccc2)c2cc(SC#N)ccc2N1 (stereo not given) | -2
O=C(NCc1ccccc1)c1ccc2c(c1)sc1nc(-c3ccccc3)cn12 | -1
O=C(/C=c1\[nH]/c(=C/c2ccc(F)cc2)c(=O)[nH]c1=O)c1ccccc1 | 12*
N#Cc1c(-c2ccccc2)cc(-c2ccccc2)nc1SCC(O)CS(=O)Cc1ccccc1 (stereo not given) | -1
C[C@@H]1CN([C@H](C)CO)C(=O)c2cc(NS(=O)(=O)c3cccs3)ccc2O[C@H]1CN(C)C(=O)Nc1ccc(F)cc1 | 0
COC(=O)Cn1c(=O)c2cccn2c2ccccc21 | 1
CC1=C(C#N)C(C(F)(F)F)(C(F)(F)F)N=C(C2CCCCC2)N1 | -1
CCC1CN2CCc3cc(OC)c(OC)cc3[C@@H]2C[C@@H]1C[C@H]1NCCc2cc(OC)c(OC)cc21 (stereo not given in full) | 17*
NS(=O)(=O)c1ccc(CCNC(=O)c2cccn3c(=O)c4cc5ccccc5cc4nc23)cc1 | 13*
COc1ccc(/C=c2/[nH]/c(=C\C(=O)c3ccccc3)c(=O)[nH]c2=O)cc1OC | 7
Cc1ccc(S(=O)(=O)c2ccc(-c3ccccc3)cc2)cc1 | -1
COC(=O)CN(Cc1ccccc1)S(=O)(=O)c1ccc(C)cc1 | 0
CCc1ccc(NC(=O)C2CCN(C(=O)c3ccccc3C)CC2)cc1 | 0
CN(C)c1ccc(C(=C2C=CC(=[N+](C)C)C=C2)c2ccc(N(C)C)cc2)cc1 | 58*
Cc1noc(C)c1C(=O)N1CCc2sccc2C1c1ccc(C(F)(F)F)cc1 (stereo not given) | 1
Oc1c(C(Nc2cccc(Cl)c2)c2cccnc2)ccc2cccnc12 (stereo not given) | 0
O=C(COC(=O)c1ccc(Br)cc1)c1ccc(Br)cc1 | -1
COc1ccc(-n2nc3c(c2NC(=O)/C=C\c2ccc4c(c2)OCO4)CS(=O)(=O)C3)cc1 | 1
CCOC(=O)N1CCN(c2cc(C(F)(F)F)nc3c(Cl)cccc23)CC1 | 0
O=C(/C=N/O)Nc1cc(C(F)(F)F)cc(C(F)(F)F)c1 | -2
SMILES | A1 inh
CCc1ccc(N=Cc2c(O)[nH]c(=S)[nH]c2=O)cc1 | -1
COc1cccc(-c2cc(C(F)(F)F)n3ncc(C(=O)N(C)CCc4ccccn4)c3n2)c1 | -1
CCCCC(=O)Nc1ccc2oc(-c3ccc(O)c(Br)c3)nc2c1 | -5
CN(C)CCNC(=O)c1cc2c(s1)-c1ccc(Cl)cc1SC2 | 39*
COc1cc2c(cc1OC)C1C(C)C(=O)C3=C(CSCC3=O)N1CC2 (stereo not given) | 0
O=C1CC(c2ccco2)Cc2nc(NC3CC3)ncc21 (stereo not given) | -1
CSc1nc(Nc2cccc(C(F)(F)F)c2)cc(C(F)(F)F)c1C#N | 1
Cc1ccc(NC(=O)C2CCCN(S(=O)(=O)c3ccc4nc(-c5ccccc5)[nH]c4c3)C2)cc1 (stereo not given) | 1
O=C(O)CCC(=O)Nc1nc2n(n1)C(c1ccccc1)CC(=O)N2 (stereo not given) | 1
O=c1nc2c(-c3cccc(C(F)(F)F)c3)n[nH]n2c2ccccc12 | -1
O=C(CSc1nc2ccccc2c(=O)n1Cc1ccco1)c1ccccc1 | 0
CNC[C@@H]1Oc2ccc(NC(=O)Nc3c(C)noc3C)cc2C(=O)N([C@@H](C)CO)C[C@@H]1C | 0
Cn1c(O)c(C=Nc2cccc(CO)c2)c2ccccc21 | -3
Cc1cc(Br)ccc1NC(=O)c1cc2c(s1)-c1ccccc1OC2 | 0
O=C(NCCc1ccccc1)c1cc(-c2ccccc2)nc2ccccc12 | 1
CCOC(=O)CN1C(=O)S/C(=C\c2ccccc2OCc2ccccc2F)C1=O | 0
COc1cccc(NC(=O)Cn2c(=O)c3cccn3c3ccccc32)c1 | 0
CCCC(C)NC(=O)Cc1ccc(Cl)cc1 (stereo not given) | 0
COc1ccc(-c2nsc(SCC(=O)c3ccc(Cl)cc3)n2)cc1 | -1
CC1=C(c2ccc(C)cc2)S(=O)(=O)NC1=NC1CCN(Cc2ccccc2)CC1 | 9.6*
Cc1[nH]c2ccccc2c1C(c1c(C)[nH]c2ccccc12)C(C)C | 0
Cc1ccccc1CSc1nnc2c(n1)[nH]c1ccccc12 | 0
CCc1ccc(NC(=O)c2ccc3c(c2)OCO3)cc1 | -8
CCc1cc(C)cc(OCCn2cc(C=C3C(=O)NC(=O)NC3=O)c3ccccc32)c1 | 39*
N#Cc1c(C(F)(F)F)cc(-c2cccs2)nc1S/C=C/C(=O)c1ccccc1 | 0

High-throughput results as filed in PubChem BioAssay.
